# Assay results as given in ChEMBL document CHEMBL1961873, “Compounds: GSK PKIS; Assays: Nanosyn kinase panel” (2012).
# How the values were obtained:
# [1] = target: Mitogen-activated protein kinase kinase kinase kinase 4 (Homo sapiens) (UniProt O95819); details: at 1 µM;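 also: reported figure is an averaged inhibition value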
# [2] = target: Dual specificity mitogen-activated protein kinase kinase 1 (Homo sapiens) (UniProt Q02750); details: at 0.1 µM
# [3] = target: Dual specificity mitogen-activated protein kinase kinase 1 (Homo sapiens) (UniProt Q02750); details: at 1 µM
# [4] = target: Misshapen-like kinase 1 (Homo sapiens) (UniProt Q8N4C8); details: at 0.1 µM
# Chain of Misshapen-like kinase 1 (Homo sapiens) (Q8N4C8 whole entry, looked up): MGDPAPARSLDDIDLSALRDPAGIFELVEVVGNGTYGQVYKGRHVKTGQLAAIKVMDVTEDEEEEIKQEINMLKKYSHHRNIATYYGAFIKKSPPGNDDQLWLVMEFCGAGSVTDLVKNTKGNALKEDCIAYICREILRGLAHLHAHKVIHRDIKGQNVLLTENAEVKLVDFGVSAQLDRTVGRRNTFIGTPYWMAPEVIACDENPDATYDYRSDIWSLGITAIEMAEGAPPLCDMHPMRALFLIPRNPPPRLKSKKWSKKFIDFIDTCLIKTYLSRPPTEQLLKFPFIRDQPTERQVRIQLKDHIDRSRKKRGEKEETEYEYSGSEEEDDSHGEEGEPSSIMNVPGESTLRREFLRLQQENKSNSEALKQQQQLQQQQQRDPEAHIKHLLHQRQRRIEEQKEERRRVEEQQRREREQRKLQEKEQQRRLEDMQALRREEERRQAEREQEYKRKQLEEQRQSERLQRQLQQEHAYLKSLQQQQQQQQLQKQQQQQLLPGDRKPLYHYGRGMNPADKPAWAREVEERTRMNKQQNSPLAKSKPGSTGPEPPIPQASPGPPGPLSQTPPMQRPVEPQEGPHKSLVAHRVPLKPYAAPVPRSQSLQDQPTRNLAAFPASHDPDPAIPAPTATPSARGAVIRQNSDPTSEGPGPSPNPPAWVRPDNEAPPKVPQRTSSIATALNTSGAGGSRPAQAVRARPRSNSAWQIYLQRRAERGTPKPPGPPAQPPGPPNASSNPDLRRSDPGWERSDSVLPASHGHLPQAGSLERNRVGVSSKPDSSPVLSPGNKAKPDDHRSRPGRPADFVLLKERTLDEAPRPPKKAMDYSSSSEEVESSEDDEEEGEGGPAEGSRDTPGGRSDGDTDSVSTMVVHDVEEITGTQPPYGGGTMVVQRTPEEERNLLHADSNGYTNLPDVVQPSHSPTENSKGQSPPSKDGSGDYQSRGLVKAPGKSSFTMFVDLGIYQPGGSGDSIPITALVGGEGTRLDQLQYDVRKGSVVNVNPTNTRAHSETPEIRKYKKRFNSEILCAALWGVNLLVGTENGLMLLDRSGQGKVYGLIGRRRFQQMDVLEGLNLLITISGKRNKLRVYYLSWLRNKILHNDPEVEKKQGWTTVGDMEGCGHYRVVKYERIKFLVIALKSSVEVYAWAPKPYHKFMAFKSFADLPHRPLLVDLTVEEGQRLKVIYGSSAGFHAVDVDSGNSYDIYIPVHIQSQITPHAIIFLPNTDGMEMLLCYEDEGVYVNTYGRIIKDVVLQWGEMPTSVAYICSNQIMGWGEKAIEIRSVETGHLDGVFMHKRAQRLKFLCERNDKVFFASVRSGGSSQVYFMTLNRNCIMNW
# [5] = target: Misshapen-like kinase 1 (Homo sapiens) (UniProt Q8N4C8); details: at 1 µM
# [6] = target: T1, Serine/threonine-protein kinase 4 (Homo sapiens) (UniProt Q13043); details: at 0.1 µM
# T1 sequence (whole entry): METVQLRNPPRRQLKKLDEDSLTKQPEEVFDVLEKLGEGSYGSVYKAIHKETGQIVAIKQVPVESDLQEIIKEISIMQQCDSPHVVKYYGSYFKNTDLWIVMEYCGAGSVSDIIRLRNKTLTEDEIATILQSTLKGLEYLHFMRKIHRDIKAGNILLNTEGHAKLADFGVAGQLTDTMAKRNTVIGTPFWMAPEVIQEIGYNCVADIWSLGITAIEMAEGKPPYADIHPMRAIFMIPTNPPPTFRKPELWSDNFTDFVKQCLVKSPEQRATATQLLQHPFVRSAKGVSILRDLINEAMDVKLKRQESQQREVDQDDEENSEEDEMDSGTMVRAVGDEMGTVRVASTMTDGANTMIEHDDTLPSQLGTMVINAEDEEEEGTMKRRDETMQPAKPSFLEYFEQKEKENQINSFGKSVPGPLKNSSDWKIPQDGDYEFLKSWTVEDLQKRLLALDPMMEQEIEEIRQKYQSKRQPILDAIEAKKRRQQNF
# [7] = target: T1, Serine/threonine-protein kinase 4 (Homo sapiens); details: at 1 µM
# [8] = target: T2, Serine/threonine-protein kinase 3 (Homo sapiens) (UniProt Q13188); details: at 0.1 µM
# T2 sequence (whole entry): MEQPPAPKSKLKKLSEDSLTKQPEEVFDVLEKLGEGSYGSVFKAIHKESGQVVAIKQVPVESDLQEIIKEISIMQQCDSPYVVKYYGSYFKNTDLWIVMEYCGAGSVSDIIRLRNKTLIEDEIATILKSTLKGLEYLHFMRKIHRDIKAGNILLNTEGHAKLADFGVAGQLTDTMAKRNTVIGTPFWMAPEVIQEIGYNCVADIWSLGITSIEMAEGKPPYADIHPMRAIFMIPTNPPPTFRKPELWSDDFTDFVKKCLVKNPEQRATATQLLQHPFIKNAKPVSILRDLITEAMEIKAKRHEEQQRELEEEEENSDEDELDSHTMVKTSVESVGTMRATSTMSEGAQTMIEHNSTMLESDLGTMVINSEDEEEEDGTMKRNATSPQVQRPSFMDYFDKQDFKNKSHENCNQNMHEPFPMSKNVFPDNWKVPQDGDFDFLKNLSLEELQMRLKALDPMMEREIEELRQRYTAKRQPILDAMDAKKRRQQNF
# [9] = target: T2, Serine/threonine-protein kinase 3 (Homo sapiens); details: at 1 µM
# [10] = target: Serine/threonine-protein kinase 26 (Homo sapiens) (UniProt Q9P289); details: at 0.1 µM
# [11] = target: Serine/threonine-protein kinase 26 (Homo sapiens) (UniProt Q9P289); details: at 1 µM
# [12] = target: Serine/threonine-protein kinase PAK 1 (Homo sapiens) (UniProt Q13153); details: at 0.1 µM
# Chain of Serine/threonine-protein kinase PAK 1 (Homo sapiens) (Q13153 whole entry): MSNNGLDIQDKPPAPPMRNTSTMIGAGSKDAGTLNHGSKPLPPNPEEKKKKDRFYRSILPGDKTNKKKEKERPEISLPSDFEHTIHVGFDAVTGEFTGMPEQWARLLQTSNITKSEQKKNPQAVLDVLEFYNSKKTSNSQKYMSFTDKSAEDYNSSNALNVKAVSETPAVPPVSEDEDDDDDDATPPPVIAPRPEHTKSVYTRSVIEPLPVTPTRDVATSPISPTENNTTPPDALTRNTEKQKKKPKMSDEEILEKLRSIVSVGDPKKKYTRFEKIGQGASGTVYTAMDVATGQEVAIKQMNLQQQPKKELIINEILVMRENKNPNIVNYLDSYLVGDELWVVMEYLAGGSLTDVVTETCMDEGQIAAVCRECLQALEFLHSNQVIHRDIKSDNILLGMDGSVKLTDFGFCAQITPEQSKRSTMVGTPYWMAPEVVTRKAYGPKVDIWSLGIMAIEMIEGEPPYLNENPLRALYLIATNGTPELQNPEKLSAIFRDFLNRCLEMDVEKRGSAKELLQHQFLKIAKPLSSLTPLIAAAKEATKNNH
# [13] = target: Serine/threonine-protein kinase PAK 1 (Homo sapiens) (UniProt Q13153); details: at 1 µM
# [14] = target: Serine/threonine-protein kinase PAK 2 (Homo sapiens) (UniProt Q13177); details: at 0.1 µM
# Chain of Serine/threonine-protein kinase PAK 2 (Homo sapiens) (Q13177 whole entry): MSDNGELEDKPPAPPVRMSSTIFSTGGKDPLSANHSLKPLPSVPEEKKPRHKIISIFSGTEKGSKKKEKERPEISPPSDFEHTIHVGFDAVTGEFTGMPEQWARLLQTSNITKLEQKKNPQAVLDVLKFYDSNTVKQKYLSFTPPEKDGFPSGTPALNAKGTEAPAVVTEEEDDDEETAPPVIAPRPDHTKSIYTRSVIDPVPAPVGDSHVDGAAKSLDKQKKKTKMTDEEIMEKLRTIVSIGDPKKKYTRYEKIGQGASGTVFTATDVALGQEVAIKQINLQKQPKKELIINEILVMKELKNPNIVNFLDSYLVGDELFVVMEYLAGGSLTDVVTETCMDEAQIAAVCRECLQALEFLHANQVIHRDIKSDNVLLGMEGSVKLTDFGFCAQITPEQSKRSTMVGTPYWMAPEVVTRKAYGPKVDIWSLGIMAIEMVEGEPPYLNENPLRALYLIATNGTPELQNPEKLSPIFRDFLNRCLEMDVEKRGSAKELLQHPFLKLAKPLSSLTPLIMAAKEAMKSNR
# [15] = target: Serine/threonine-protein kinase PAK 2 (Homo sapiens) (UniProt Q13177); details: at 1 µM
# [16] = target: Serine/threonine-protein kinase PAK 3 (Homo sapiens) (UniProt O75914); details: at 0.1 µM
# Chain of Serine/threonine-protein kinase PAK 3 (Homo sapiens) (O75914 whole entry, looked up): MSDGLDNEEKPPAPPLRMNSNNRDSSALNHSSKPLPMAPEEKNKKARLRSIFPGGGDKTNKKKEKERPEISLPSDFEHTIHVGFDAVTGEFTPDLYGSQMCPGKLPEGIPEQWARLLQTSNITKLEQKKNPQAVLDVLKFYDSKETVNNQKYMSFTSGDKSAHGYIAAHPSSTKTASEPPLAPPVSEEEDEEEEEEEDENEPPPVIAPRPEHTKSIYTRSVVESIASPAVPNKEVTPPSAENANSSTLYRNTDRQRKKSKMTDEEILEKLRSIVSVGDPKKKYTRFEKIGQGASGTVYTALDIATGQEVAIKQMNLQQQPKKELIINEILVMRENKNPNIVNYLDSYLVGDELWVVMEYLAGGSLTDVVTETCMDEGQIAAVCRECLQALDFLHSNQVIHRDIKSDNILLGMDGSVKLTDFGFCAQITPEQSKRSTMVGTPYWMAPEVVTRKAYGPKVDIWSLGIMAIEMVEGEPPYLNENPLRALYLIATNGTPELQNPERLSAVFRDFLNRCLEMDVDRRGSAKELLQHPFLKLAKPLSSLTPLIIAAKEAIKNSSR
# [17] = target: Serine/threonine-protein kinase PAK 3 (Homo sapiens) (UniProt O75914); details: at 1 µM
# [18] = target: Serine/threonine-protein kinase PAK 5 (Homo sapiens) (UniProt Q9P286); details: at 0.1 µM
# [19] = target: Serine/threonine-protein kinase PAK 5 (Homo sapiens) (UniProt Q9P286); details: at 1 µM
# [20] = target: Serine/threonine-protein kinase PAK 6 (Homo sapiens) (UniProt Q9NQU5); details: at 0.1 µM;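 also: mean PAK6 inhibition reported from the GSK PKIS screen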
# Chain of Serine/threonine-protein kinase PAK 6 (Homo sapiens) (Q9NQU5 whole entry, looked up): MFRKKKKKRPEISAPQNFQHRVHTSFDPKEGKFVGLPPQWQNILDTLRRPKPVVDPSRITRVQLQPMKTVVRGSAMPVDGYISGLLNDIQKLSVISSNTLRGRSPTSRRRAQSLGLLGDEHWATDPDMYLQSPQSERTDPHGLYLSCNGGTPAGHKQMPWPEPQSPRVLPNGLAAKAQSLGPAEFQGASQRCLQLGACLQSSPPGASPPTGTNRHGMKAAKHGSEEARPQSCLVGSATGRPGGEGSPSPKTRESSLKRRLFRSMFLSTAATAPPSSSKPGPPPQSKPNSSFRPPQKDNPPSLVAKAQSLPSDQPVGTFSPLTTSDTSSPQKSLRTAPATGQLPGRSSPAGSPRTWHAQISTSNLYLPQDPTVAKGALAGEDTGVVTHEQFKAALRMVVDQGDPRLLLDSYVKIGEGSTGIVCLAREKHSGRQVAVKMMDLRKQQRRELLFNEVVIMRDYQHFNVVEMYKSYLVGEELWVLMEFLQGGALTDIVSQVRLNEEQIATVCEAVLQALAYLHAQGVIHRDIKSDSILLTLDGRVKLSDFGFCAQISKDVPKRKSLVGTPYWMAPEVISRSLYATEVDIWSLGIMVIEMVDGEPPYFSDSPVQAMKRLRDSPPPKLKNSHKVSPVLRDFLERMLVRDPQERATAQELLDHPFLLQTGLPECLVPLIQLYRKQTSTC
# Chain of Mitogen-activated protein kinase kinase kinase kinase 4 (Homo sapiens) (O95819 2-1239 limits assumed): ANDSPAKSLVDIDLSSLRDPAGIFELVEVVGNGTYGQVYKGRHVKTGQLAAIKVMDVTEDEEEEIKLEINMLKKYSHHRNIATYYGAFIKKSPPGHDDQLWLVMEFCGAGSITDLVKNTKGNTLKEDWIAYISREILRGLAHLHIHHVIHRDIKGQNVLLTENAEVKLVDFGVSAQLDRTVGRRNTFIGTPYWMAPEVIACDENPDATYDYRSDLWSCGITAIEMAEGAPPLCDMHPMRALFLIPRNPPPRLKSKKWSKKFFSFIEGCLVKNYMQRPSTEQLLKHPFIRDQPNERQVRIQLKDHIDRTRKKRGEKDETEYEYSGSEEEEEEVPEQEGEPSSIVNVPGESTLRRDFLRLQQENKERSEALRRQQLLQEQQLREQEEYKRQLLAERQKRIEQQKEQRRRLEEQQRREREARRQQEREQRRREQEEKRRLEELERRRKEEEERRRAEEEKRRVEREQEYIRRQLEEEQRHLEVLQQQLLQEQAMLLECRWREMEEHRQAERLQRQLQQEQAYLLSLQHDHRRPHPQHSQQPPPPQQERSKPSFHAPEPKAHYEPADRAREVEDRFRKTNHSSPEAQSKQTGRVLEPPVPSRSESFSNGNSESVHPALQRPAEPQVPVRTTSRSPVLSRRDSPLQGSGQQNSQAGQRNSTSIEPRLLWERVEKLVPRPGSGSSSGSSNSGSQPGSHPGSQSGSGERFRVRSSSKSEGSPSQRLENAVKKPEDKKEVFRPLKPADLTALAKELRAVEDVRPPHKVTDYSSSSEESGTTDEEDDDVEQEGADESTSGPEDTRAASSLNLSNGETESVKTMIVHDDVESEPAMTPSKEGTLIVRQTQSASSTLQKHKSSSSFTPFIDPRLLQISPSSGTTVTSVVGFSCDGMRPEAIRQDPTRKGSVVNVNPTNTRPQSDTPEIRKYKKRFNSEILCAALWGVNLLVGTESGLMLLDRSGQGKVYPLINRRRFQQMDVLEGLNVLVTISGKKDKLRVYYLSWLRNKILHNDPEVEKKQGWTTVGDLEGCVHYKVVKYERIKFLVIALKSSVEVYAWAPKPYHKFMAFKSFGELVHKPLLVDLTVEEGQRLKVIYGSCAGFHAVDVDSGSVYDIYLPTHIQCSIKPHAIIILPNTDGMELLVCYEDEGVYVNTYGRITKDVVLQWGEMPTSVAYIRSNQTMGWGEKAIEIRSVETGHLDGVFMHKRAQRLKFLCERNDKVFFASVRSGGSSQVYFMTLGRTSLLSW
compound,measurement,setting,value
NS(=O)(=O)c1ccc(N/N=C2\C(=O)Nc3ccc4ncccc4c32)cc1,inhibition,[1],82.4%
same,inhibition,[2],14.3%
same,inhibition,[3],61.1%
same,inhibition,[4],34.1%
same,inhibition,[5],76.2%
same,inhibition,[6],84.6%
same,inhibition,[7],89.5%
same,inhibition,[8],80.3%
same,inhibition,[9],88.3%
same,inhibition,[10],43.6%
same,inhibition,[11],72.5%
same,inhibition,[12],5.44%
same,inhibition,[13],7.55%
same,inhibition,[14],1.04%
same,inhibition,[15],3.9%
same,inhibition,[16],2.76%
same,inhibition,[17],3.77%
same,inhibition,[18],-1.93%
same,inhibition,[19],3.21%
same,inhibition,[20],-4.05%
CCn1c(-c2nonc2N)nc2c(C#CC(C)(C)O)ncc(OC3CCNCC3)c21,inhibition,[1],6.21%
same,inhibition,[2],1.98%
same,inhibition,[3],3.44%
same,inhibition,[4],4.48%
same,inhibition,[5],5.83%
same,inhibition,[6],1.6%
same,inhibition,[7],4.54%
same,inhibition,[8],3.55%
same,inhibition,[9],6.04%
same,inhibition,[10],0.64%
same,inhibition,[11],4.19%
same,inhibition,[12],2.8%
same,inhibition,[13],8.91%
same,inhibition,[14],1.98%
same,inhibition,[15],13.5%
same,inhibition,[16],2.99%
same,inhibition,[17],8.39%
same,inhibition,[18],34.6%
same,inhibition,[19],80.1%
same,inhibition,[20],14.6%
c1ccc(-c2nc3n(c2-c2ccc4c(c2)OCO4)CCC3)nc1,inhibition,[1],6.59%
same,inhibition,[2],1.98%
same,inhibition,[3],1.68%
same,inhibition,[4],3.49%
same,inhibition,[5],6.24%
same,inhibition,[6],0.85%
same,inhibition,[7],1.63%
same,inhibition,[8],1.29%
same,inhibition,[9],1.9%
same,inhibition,[10],0.34%
same,inhibition,[11],-1.91%
same,inhibition,[12],3.44%
same,inhibition,[13],6.33%
same,inhibition,[14],-0.09%
same,inhibition,[15],-0.63%
same,inhibition,[16],1.57%
same,inhibition,[17],2.08%
same,inhibition,[18],3.16%
same,inhibition,[19],-0.63%
same,inhibition,[20],4.69%
O=C(O[C@H]1CN[C@H](C#Cc2cc3ncnc(Nc4ccc(Cc5ccccc5)cc4)c3s2)C1)N1CCOCC1,inhibition,[1],-0.81%
same,inhibition,[2],1.32%
same,inhibition,[3],1.73%
same,inhibition,[4],3.34%
same,inhibition,[5],1.04%
same,inhibition,[6],1.14%
same,inhibition,[7],3.13%
same,inhibition,[8],3.94%
same,inhibition,[9],3.64%
same,inhibition,[10],-0.29%
same,inhibition,[11],-0.68%
same,inhibition,[12],0.1%
same,inhibition,[13],2.79%
same,inhibition,[14],0.85%
same,inhibition,[15],0.99%
same,inhibition,[16],3.06%
same,inhibition,[17],2.95%
same,inhibition,[18],0.53%
same,inhibition,[19],0.17%
same,inhibition,[20],-2.8%
CCn1c(-c2nonc2N)nc2cnc(Oc3cccc(NC(=O)c4ccc(N(C)C)cc4)c3)cc21,inhibition,[1],29.4%
same,inhibition,[2],1.11%
same,inhibition,[3],2.61%
same,inhibition,[4],3.19%
same,inhibition,[5],28.2%
same,inhibition,[6],-0.06%
same,inhibition,[7],1.47%
same,inhibition,[8],0.98%
same,inhibition,[9],2.32%
same,inhibition,[10],-1.48%
same,inhibition,[11],0.84%
same,inhibition,[12],3.97%
same,inhibition,[13],6.82%
same,inhibition,[14],0.04%
same,inhibition,[15],0.22%
same,inhibition,[16],1.76%
same,inhibition,[17],2.25%
same,inhibition,[18],2.13%
same,inhibition,[19],-2.93%
same,inhibition,[20],2.57%
CNC(=O)c1cc(-c2ccc(F)cc2)cc(-c2ccc(S(=O)(=O)N3CCCC3)cc2)c1N,inhibition,[1],7.55%
same,inhibition,[2],2.79%
same,inhibition,[3],4.52%
same,inhibition,[4],4.69%
same,inhibition,[5],5.6%
same,inhibition,[6],0.78%
same,inhibition,[7],1.31%
same,inhibition,[8],0.82%
same,inhibition,[9],1.3%
same,inhibition,[10],-0.65%
same,inhibition,[11],-1.61%
same,inhibition,[12],3.68%
same,inhibition,[13],9.51%
same,inhibition,[14],1.46%
same,inhibition,[15],0.63%
same,inhibition,[16],3.43%
same,inhibition,[17],5.29%
same,inhibition,[18],2.26%
same,inhibition,[19],3.67%
same,inhibition,[20],-9.04%
COc1cc2ncn(-c3cc(OCc4ccccc4C(F)(F)F)c(C(=O)N(C)C)s3)c2cc1OC,inhibition,[1],2.4%
same,inhibition,[2],0.8%
same,inhibition,[3],1.58%
same,inhibition,[4],1.7%
same,inhibition,[5],2.67%
same,inhibition,[6],-0.01%
same,inhibition,[7],3.43%
same,inhibition,[8],1.15%
same,inhibition,[9],4.03%
same,inhibition,[10],0%
same,inhibition,[11],3.36%
same,inhibition,[12],-0.17%
same,inhibition,[13],-2.04%
same,inhibition,[14],-1.09%
same,inhibition,[15],-0.86%
same,inhibition,[16],-0.48%
same,inhibition,[17],-0.61%
same,inhibition,[18],-6.21%
same,inhibition,[19],0.3%
same,inhibition,[20],-7.29%
NC(=O)c1sc(-n2cnc3ccc(C(F)(F)F)cc32)cc1OCc1ccccc1Br,inhibition,[1],10.4%
same,inhibition,[2],4.95%
same,inhibition,[3],5.45%
same,inhibition,[4],4.02%
same,inhibition,[5],11%
same,inhibition,[6],2.27%
same,inhibition,[7],3.83%
same,inhibition,[8],3.43%
same,inhibition,[9],4.74%
same,inhibition,[10],-0.65%
same,inhibition,[11],0.41%
same,inhibition,[12],5.7%
same,inhibition,[13],7.84%
same,inhibition,[14],0.77%
same,inhibition,[15],1.46%
same,inhibition,[16],3.71%
same,inhibition,[17],3.48%
same,inhibition,[18],1.98%
same,inhibition,[19],3.21%
same,inhibition,[20],-5.11%
COc1cccc(-c2c[nH]c3c(N/N=C/c4ccncc4)ncnc23)c1,inhibition,[1],74.5%
same,inhibition,[2],1.76%
same,inhibition,[3],6.21%
same,inhibition,[4],17.5%
same,inhibition,[5],61.9%
same,inhibition,[6],5.59%
same,inhibition,[7],15.2%
same,inhibition,[8],4.97%
same,inhibition,[9],13.2%
same,inhibition,[10],2.3%
same,inhibition,[11],20.3%
same,inhibition,[12],2.35%
same,inhibition,[13],1.11%
same,inhibition,[14],0.94%
same,inhibition,[15],0.74%
same,inhibition,[16],1.83%
same,inhibition,[17],2.84%
same,inhibition,[18],0.46%
same,inhibition,[19],0.73%
same,inhibition,[20],5.9%
Nc1ncc(-c2cccc(S(N)(=O)=O)c2)c2scc(-c3ccc(F)c(Cl)c3)c12,inhibition,[1],92.6%
same,inhibition,[2],3.89%
same,inhibition,[3],6.87%
same,inhibition,[4],70.9%
same,inhibition,[5],91.6%
same,inhibition,[6],4.66%
same,inhibition,[7],6.44%
same,inhibition,[8],7.02%
same,inhibition,[9],6.15%
same,inhibition,[10],-0.08%
same,inhibition,[11],2.44%
same,inhibition,[12],3.95%
same,inhibition,[13],5.65%
same,inhibition,[14],3.24%
same,inhibition,[15],1.78%
same,inhibition,[16],5.21%
same,inhibition,[17],3.51%
same,inhibition,[18],4.11%
same,inhibition,[19],3.74%
same,inhibition,[20],-2.3%
COc1ccc(-c2cc(-c3c[nH]nc3-c3ccccn3)ccn2)cc1,inhibition,[1],80.3%
same,inhibition,[2],6.36%
same,inhibition,[3],4.25%
same,inhibition,[4],24.6%
same,inhibition,[5],72.7%
same,inhibition,[6],7.65%
same,inhibition,[7],10.6%
same,inhibition,[8],9.35%
same,inhibition,[9],10.1%
same,inhibition,[10],-2.95%
same,inhibition,[11],-0.46%
same,inhibition,[12],0.78%
same,inhibition,[13],3.96%
same,inhibition,[14],2.66%
same,inhibition,[15],1.63%
same,inhibition,[16],5.46%
same,inhibition,[17],5.49%
same,inhibition,[18],3.54%
same,inhibition,[19],1.94%
same,inhibition,[20],6.89%
CCCN1CCC(c2ccc(Nc3nc(Nc4cc(F)ccc4C(N)=O)c4cc[nH]c4n3)c(OC)c2)CC1,inhibition,[1],78.9%
same,inhibition,[2],9.27%
same,inhibition,[3],37.7%
same,inhibition,[4],21.8%
same,inhibition,[5],70.2%
same,inhibition,[6],10.6%
same,inhibition,[7],43.9%
same,inhibition,[8],5.71%
same,inhibition,[9],13.8%
same,inhibition,[10],-0.72%
same,inhibition,[11],0.06%
same,inhibition,[12],5.31%
same,inhibition,[13],3.04%
same,inhibition,[14],1.19%
same,inhibition,[15],2.08%
same,inhibition,[16],4.32%
same,inhibition,[17],5.21%
same,inhibition,[18],1.36%
same,inhibition,[19],22.6%
same,inhibition,[20],-9.18%
COC(=O)Nc1nc2ccc(Oc3ccc(NC(=O)Nc4cccc(Cl)c4)cc3)cc2[nH]1,inhibition,[1],3.87%
same,inhibition,[2],1.15%
same,inhibition,[3],0.9%
same,inhibition,[4],2.55%
same,inhibition,[5],4.97%
same,inhibition,[6],2.25%
same,inhibition,[7],1.87%
same,inhibition,[8],3.48%
same,inhibition,[9],4.19%
same,inhibition,[10],-1.11%
same,inhibition,[11],1.03%
same,inhibition,[12],5.21%
same,inhibition,[13],1.37%
same,inhibition,[14],-0.81%
same,inhibition,[15],0.02%
same,inhibition,[16],1.03%
same,inhibition,[17],2.18%
same,inhibition,[18],2.63%
same,inhibition,[19],3.67%
same,inhibition,[20],-3.19%
